Test results published in PubChem BioAssay.

Assay: E. coli DRC41 culture turbidity changes, primary screen, E. coli filamentation inducer project, strain DRC41, OD650, 48 h (AID 1152);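 further: E. coli MC1000 strain DRC41 lacking acrAB efflux pump and sulA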
Details: E. coli DRC41 (acrAB sulA), higher = more signal, called active from +8 up or from −8 down

z-score, inactive:
COc1ccc([Si](C)(C)[C@H]2[C@H](CCO)O[C@@]3(C(=O)N(Cc4cccc(N5C(=O)COc6ccccc65)c4)c4ccccc43)[C@@H]2C)cc1 1.76
CC(C)(C)OC(=O)CC[C@@]1(C(=O)NCc2ccccc2)N=C(c2ccc(OCCCO)cc2)O[C@@H]1c1ccccc1N=[N+]=[N-] 0.775
CN(C)CCCNC(=O)[C@@]1(c2ccc([N+](=O)[O-])cc2)CC(=O)N(CC23CC4CC(CC(C4)C2)C3)[C@@H]1c1ccc(CO)cc1I -5.6
C=C[C@@H](OC)[C@H](OC(=O)Nc1ccc(SC)cc1)c1ccc(O)c(F)c1 -1.51
CCC(CC)C(O)C1C=CC2C(=O)N(c3ccccc3)C(=O)C2N1Nc1ccc(C(C)C)cc1 (stereo unspecified) -0.636
COC(=O)[C@@]1(Cc2ccc(F)cc2)[C@H]2c3cc(C(=O)N(C)C)n(CCc4ccc(O)c(OC)c4)c3C[C@H]2CN1C(=O)c1ccccc1 -1.22
CC(C)[Si](C#CCCCC#N)(O[C@H](c1ccccc1)c1cn([C@H](CO)Cc2ccccc2)nn1)C(C)C 1.72
Cc1cc(C)c(C(O)C2C=CC3C(=O)NC(=O)C3N2Nc2ccc(Cl)cc2Cl)c(C)c1 (stereo unspecified) -2.38
CCOc1cc(C(O)C2C=CC3C(=O)N(C)C(=O)C3N2Nc2ccccc2)ccc1O (stereo unspecified) -0.353
O=C1O[C@H](c2ccccc2)[C@H](c2ccccc2)N2[C@H]1[C@@H](C(=O)Nc1nc3ccccc3s1)[C@]1(C(=O)Nc3ccc(C#CCCO)cc31)[C@H]2c1ccc(O)cc1 -0.742
CC(C)OC(=O)C=C1C[C@@H](c2ccc(C(F)(F)F)cc2)O[C@@H](c2ccc(C(F)(F)F)cc2)O1 0.609
CN(C)C(=O)[C@]1(CCS(=O)(=O)c2ccccc2)N=C(c2ccc(OCCCO)cc2)O[C@@H]1c1ccccc1N=[N+]=[N-] -0.0791
C=CCOC(=O)[C@H]1[C@@H]2C(=O)O[C@@H](c3ccccc3)[C@@H](c3ccccc3)N2[C@@H](c2ccc(OCCOC(=O)[C@H]3C[C@H]4C(=O)N[C@@H](CCCCNC(C)=O)C(=O)N4[C@H]3c3ccc(O)cc3)cc2)[C@]12C(=O)Nc1ccccc12 3.24
CC(CO)N1C(=O)[C@@H]2[C@H]3C(=O)OCC=C[C@H]3OC23C=CCN(Cc2ccccc2)C(=O)[C@@H]13 (stereo partly specified) 2.36
COCCOC(=O)N1C(=O)[C@@]2(c3cc(C#Cc4ccc(OC)cc4)ccc31)[C@H](C(=O)Nc1nc3ccccc3s1)[C@H]1C(=O)O[C@H](c3ccccc3)[C@H](c3ccccc3)N1[C@@H]2c1ccc(O)cc1 1.05
O=C1OCCC=C[C@H]2OC34C=CCN(Cn5nnc6ccccc65)C(=O)[C@H]3N(CCCCCCO)C(=O)[C@@H]4C12 (stereo partly specified) -0.051
CN(C)C(=O)[C@@]1(CCS(=O)(=O)c2ccccc2)N=C(c2ccc(OCCCO)cc2)O[C@H]1c1ccccc1 -0.1
CCCCN1CC=CC23O[C@@H]4/C=C\CCC(C)OC(=O)C4[C@H]2C(=O)N(C(CO)C(C)C)[C@@H]3C1=O (stereo partly specified) -0.0695
COC(=O)[C@H](Cc1ccccc1)N1CC(/C=C/C2CC2)=C[C@H]1[C@H](O)Cc1ccccc1 -0.555
CCCCCCc1nc(C2CC2)cc2c1[Si](C(C)C)(C(C)C)OC2 -0.611
Cc1ccc(S[C@]2(C(=O)NCC(F)(F)F)CC(=O)N(C3CCCCC3)[C@@H]2c2ccc(CO)cc2I)cc1 0.439
CCCC[C@@H]1C[C@H]1[C@@H](NC(=O)Cc1ccccc1)c1ccc(-c2ccccc2)cc1 -0.71
COC(=O)[C@@]1(Cc2ccc(OC)cc2)[C@H]2c3cc(C(=O)N(C)C)n(Cc4ccc(Cl)c(C(F)(F)F)c4)c3C[C@H]2CN1C(=O)c1ccccc1 -1.4
C=C(C)C1CCC(C(O)C2C=CC3C(=O)N(C)C(=O)C3N2N2CCCCC2)CC1 (stereo unspecified) -1.09
COCCOC(=O)N1C(=O)[C@@]2(c3cc(C#CCNC(N)=O)ccc31)[C@H](C(=O)N1CCc3cc(OC)c(OC)cc3C1)[C@H]1C(=O)O[C@H](c3ccccc3)[C@H](c3ccccc3)N1[C@@H]2c1ccccc1OCCO 1.83
O=C1OCCC/C=C\[C@H]2OC34C=CCN(CCN5CCOCC5)C(=O)[C@H]3N(CCCCCCO)C(=O)[C@@H]4C12 (stereo partly specified) 1.76
C#CCN([C@@H](Cc1ccc(O)cc1)C(=O)OC)[C@@H](/C=C/C1CC1)[C@H](O)Cc1ccccc1 -1.08
O=C1O[C@@H](c2ccccc2)[C@@H](c2ccccc2)N2[C@@H](c3ccccc3OCCO)[C@]3(C(=O)Nc4ccc(C#CCCO)cc43)[C@@H](C(=O)N3CCCCCCC3)[C@H]12 -0.723
CCOC(=O)C1=C[C@@H](c2ccccc2)N(S(=O)(=O)c2ccc(C)cc2)[C@H]1c1ccccc1Cl -1.18
CCCNC(=O)[C@@]1(c2ccc([N+](=O)[O-])cc2)CC(=O)N(C2CCCCC2)[C@@H]1c1ccc(CO)cc1 0.774
COC(=O)Cn1c(C(=O)N(C)C)cc2c1C[C@H]1CN(C(=O)c3ccccc3)[C@@](Cc3ccc(F)cc3)(C(=O)OC)[C@@H]21 -1.25
O=C1C[C@@](C(=O)NCCN2CCOCC2)(c2ccc([N+](=O)[O-])cc2)[C@@H](c2ccc(CO)cc2I)N1C1CCCCC1 0.82
C=CCN1Cc2ccccc2[C@H]2OC(c3ccc(OCCCO)cc3)=N[C@@]2(CC=C)C1=O 0.831
O=C1c2ccccc2[C@](Cc2ccccc2I)(C(=O)NCC(F)(F)F)[C@H](c2ccc(CO)cc2)N1C1CCCCC1 1.25
COc1ccc(C(O)C2C=CC3C(=O)N(c4ccccc4)C(=O)C3N2Nc2ccc([N+](=O)[O-])cc2)cc1 (stereo unspecified) -1.35
COCCOC(=O)N1C(=O)[C@@]2(c3cc(C#CCC(C(=O)OC)C(=O)OC)ccc31)[C@H](C(=O)N1CCc3cc(OC)c(OC)cc3C1)[C@H]1C(=O)O[C@H](c3ccccc3)[C@H](c3ccccc3)N1[C@@H]2c1ccc(OCCO)cc1 -0.763
